Reference: PubChem BioAssay (NCATS)
Inconclusive results are not listed. Entries that show only a call come without a potency. The source made the active and inactive calls. Calls follow the shape of the dose curve; as a rule, active = well fitted inhibition curve with a large enough effect; inconclusive = small, poorly fitted or top-dose-only effect; inactive = flat fitted curve, though single readings scatter.

Tests used:
Assay in all cases: qHTS profiling for inhibitors of Plasmodium falciparum proliferation (AID 504749); also: nearly all actives have a fitted effect of over 60% in size
Details in all cases: P. falciparum in erythrocytes, SYBR Green DNA, 72 h; series mostly up to 28.7 µM
[1] = tested on: CP315
Summary of the method: (§1)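 In a 72 h erythrocytic culture (37 C, humidified, 5% CO2) at 2.5% hematocrit and 0.3% starting parasitemia, compounds were tested; SYBR Green I in detergent lysis buffer stained parasite DNA overnight.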

[2] = tested on: CP325
Summary of the method: as §1

[3] = tested on: CP329
Summary of the method: as §1

[4] = tested on: CP335
Summary of the method: as §1

[5] = tested on: DFO2036
Summary of the method: as §1

[6] = tested on: DIV14
Summary of the method: as §1

[7] = tested on: DIV17
Summary of the method: as §1

[8] = tested on: DIV30
Summary of the method: as §1

[9] = tested on: Dd2
Summary of the method: as §1

[10] = tested on: ECU
Summary of the method: as §1
Potency is read from the fitted curve at half-maximal effect.

SMILES | Potency [1] | Potency [2] | Potency [3] | Potency [4] | Potency [5] | Potency [6] | Potency [7] | Potency [8] | Potency [9] | Potency [10]
C#C[C@]1(O)CC[C@H]2[C@@H]3CCC4=Cc5oncc5C[C@]4(C)[C@H]3CC[C@@]21C | inactive | inactive | inactive | inactive | inactive | inactive | inactive | inactive | inactive | inactive
CCCCCCCCCCCCCC(=O)OC(C)C | inactive | inactive | inactive | inactive | inactive | inactive | inactive |  | inactive | inactive
OC[C@H]1O[C@@H]2O[C@H]3[C@H](O)[C@@H](O)[C@@H](O[C@H]4[C@H](O)[C@@H](O)[C@@H](O[C@H]5[C@H](O)[C@@H](O)[C@@H](O[C@H]6[C@H](O)[C@@H](O)[C@@H](O[C@H]7[C@H](O)[C@@H](O)[C@@H](O[C@H]8[C@H](O)[C@@H](O)[C@@H](O[C@H]1[C@H](O)[C@H]2O)O[C@@H]8CO)O[C@@H]7CO)O[C@@H]6CO)O[C@@H]5CO)O[C@@H]4CO)O[C@@H]3CO | inactive | inactive | inactive | inactive | inactive | inactive |  | inactive | inactive | inactive
C/C=C/c1ccc(O)c(OC)c1 | inactive | inactive | inactive | inactive | inactive |  | inactive |  | inactive | inactive
CCCCc1cc2ccccc2c(OCCN(C)C)n1 | inactive | inactive | inactive | inactive | inactive | inactive | inactive | inactive |  | inactive
COc1ccc(CCN(C)CCCN2CCc3cc(OC)c(OC)cc3CC2=O)cc1OC | inactive | inactive | inactive | inactive | inactive | inactive | inactive | inactive |  | inactive
COc1cc([C@H]2Oc3cc([C@H]4Oc5cc(O)cc(O)c5C(=O)[C@@H]4O)ccc3O[C@@H]2CO)ccc1O | inactive | inactive | inactive | inactive | inactive |  |  | 19 µM (active) | inactive | inactive
Cc1c[nH]c2ccccc12 | inactive | inactive | inactive | inactive | inactive | inactive | inactive | inactive | inactive | inactive
CCCCCCCCCCCCCC[N+](C)(C)Cc1ccccc1 | 10.7 µM (active) | 5.36 µM (active) | 4.78 µM (active) | 4.78 µM (active) | 7.94 µM (active) | 4.78 µM (active) | 4.78 µM (active) | 6.75 µM (active) | 10 µM (active) | 7.08 µM (active)
c1ccc(-c2nc[nH]c2-c2ccccc2)cc1 | inactive | inactive | inactive | inactive | inactive | inactive | inactive | inactive | inactive | inactive
CCCCCCCCOc1ccc(C(=O)c2ccccc2)c(O)c1 | inactive | inactive | inactive | inactive | inactive | inactive | inactive | inactive | inactive | inactive
Oc1ccccc1C=NCc1ccccc1 | inactive | inactive | inactive | inactive | inactive | inactive | inactive | inactive | inactive | inactive
CCC(CC)(CC(=O)Nc1cccc(/C=C/c2nc(C3CCC3)cs2)c1)C(=O)O | inactive | inactive | inactive | inactive | inactive | inactive |  | inactive | inactive | inactive
NC(=O)n1c(O)c(C(=O)c2cccs2)c2cc(Cl)ccc21 | inactive | inactive | inactive | inactive | inactive | inactive | inactive | inactive | inactive | inactive
O=C(O)C1(C(=O)O)CCC1.[NH2-].[NH2-].[Pt+2] | inactive | inactive | inactive | inactive | inactive | inactive | inactive | inactive |  | inactive
COc1ccc2c(c1)c1c3n2CCN(C)C3=NCC1 | inactive | inactive | inactive | inactive | inactive | inactive |  | inactive | inactive | inactive
Cc1cc(C)cc(OCC2CNC(=O)O2)c1 (configuration not stated) | inactive | inactive | inactive | inactive | inactive | inactive | inactive | inactive | inactive | inactive
CCc1ccc(C(=O)C(C)CN2CCCCC2)cc1 (configuration not stated) | inactive | inactive | inactive | inactive | inactive | inactive |  | inactive | inactive | inactive
OCCOCCN1CCN(C2=Nc3ccccc3Sc3ccccc32)CC1 | inactive | inactive | inactive | inactive | inactive |  | inactive | inactive |  | inactive
CCCCC(CC)COC(=O)c1ccc(N(C)C)cc1 (configuration not stated) | inactive | inactive | inactive | inactive | inactive |  | inactive | inactive | inactive | inactive
COc1cc(NS(=O)(=O)c2ccc(N)cc2)ncn1 | inactive | inactive | inactive | inactive | inactive | inactive |  | inactive | inactive | inactive
OC1C(O)C(O)C(O)C(O)C1O (configuration not stated) | inactive | inactive | inactive | inactive | inactive | inactive | inactive | inactive | inactive | inactive
COc1cc(N)c(Cl)cc1C(=O)NC1CCN(Cc2ccccc2)CC1 | inactive | inactive | inactive | inactive | inactive | inactive | inactive |  | inactive | inactive
CC1(COc2ccc(CC3SC(=O)NC3=O)cc2)CCCCC1 (configuration not stated) | inactive | inactive | inactive | inactive | inactive | inactive |  | inactive | inactive | inactive
C[N+]1(CC2COC(c3ccccc3)(C3CCCCC3)O2)CCCCC1 (configuration not stated) | 6.01 µM (active) | 6.75 µM (active) |  |  | 7.94 µM (active) | 6.01 µM (active) | 6.01 µM (active) | 6.75 µM (active) | 7.08 µM (active) | 4.47 µM (active)
COc1ccc(C(=O)c2ccccc2O)c(O)c1 | inactive | inactive | inactive | inactive | inactive |  |  |  | inactive | inactive
